# Data from PubChem BioAssay (NCI).
# The panel holds about 79,000 compounds, 15% with a hit somewhere; the sample as a whole holds those more often. A number with no mark means an inactive call. The source made the active and inactive calls. Rule as the data show it: active = growth inhibition above about 70%; inactive = the rest.
# How the values were obtained:
# [1] = NCI Yeast Anticancer Drug Screen. Data for the rad50 strain (AID 155);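 also: 0% = growth of vehicle-only cultures of the same strain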; conditions: S. cerevisiae rad50 strain growth inhibition, stronger effect = higher value
# Outline: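 Relative growth inhibition (compound vs vehicle) was measured in yeast with a defined repair-gene alteration.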
# [2] = NCI Yeast Anticancer Drug Screen. Data for the mec2-1 strain (AID 157); conditions: S. cerevisiae mec2-1 strain, stronger effect = higher value
# Outline: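 Compounds were applied to mec2-1 yeast cells. Their growth was then compared with that of vehicle-treated cultures to give growth inhibition.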
# [3] = NCI Yeast Anticancer Drug Screen. Data for the sgs1 mgt1 strain (AID 161);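 also: 0% = growth of cultures given vehicle only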; conditions: S. cerevisiae sgs1 mgt1 strain, stronger effect = higher value
# Outline: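 Compounds are added to genetically altered yeast, and growth is compared with cultures given vehicle alone to give percent inhibition.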
# [4] = NCI Yeast Anticancer Drug Screen. Data for the cln2 rad14 strain (AID 165);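 also: 0% = growth equal to vehicle treated cultures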; conditions: S. cerevisiae cln2 rad14 strain, stronger effect = higher value
# Outline: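 Strain: cln2 rad14 yeast, altered in cell cycle control and DNA damage repair. Read-out: growth inhibition vs vehicle.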
# [5] = NCI Yeast Anticancer Drug Screen. Data for the bub3 strain (AID 167); conditions: S. cerevisiae bub3 mutant strain, stronger effect = higher value
# Outline: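 Screening used yeast with an engineered genetic alteration affecting cell cycle control. Compound-exposed cultures were compared with vehicle cultures, and reduced growth was taken as inhibition.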
# [6] = NCI Yeast Anticancer Drug Screen. Data for the mlh1 rad18 strain (AID 175); conditions: S. cerevisiae mlh1 rad18 strain growth inhibition, stronger effect = higher value
# Outline: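 A repair-deficient yeast strain is exposed to test compound, and growth is scored relative to vehicle-treated controls.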
# [7] = at 5.0 µM (retest, dose inferred, filed as 0.5)
# [8] = at 50.0 µM (retest, dose inferred, filed as 5.0)
SMILES,"growth inhibition [1, 7]","growth inhibition [1, 8]",growth inhibition ([1]; at 50.0 µM),"growth inhibition [2, 7]","growth inhibition [2, 8]",growth inhibition ([2]; at 50.0 µM),"growth inhibition [3, 7]","growth inhibition [3, 8]",growth inhibition ([3]; at 50.0 µM),"growth inhibition [4, 7]","growth inhibition [4, 8]",growth inhibition ([4]; at 50.0 µM),"growth inhibition [5, 7]","growth inhibition [5, 8]",growth inhibition ([5]; at 50.0 µM),"growth inhibition [6, 7]","growth inhibition [6, 8]",growth inhibition ([6]; at 50.0 µM)
O=C1CCC/C1=C\c1ccccc1,7%,15%,3.05%,7%,5%,7.6%,3%,6%,1.4%,-2%,-13%,49.3%,-2%,5%,6.1%,1%,4%,2.2%
Nc1ccc(CSc2ccc(Cl)cc2)cc1Cl,-3%,99% (active),37%,-5%,99% (active),3.9%,-6%,98% (active),40.9%,-16%,99% (active),-24.7%,32%,99% (active),4.35%,1%,99% (active),13.7%
C(=C\c1cnnc2ccccc12)/c1ccco1,2%,32%,58.2%,5%,33%,20.4%,6%,39%,29.4%,2%,31%,80.8% (active),-2%,27%,18.8%,2%,40%,39.8%
O=C1C=CC(=O)N1CCCCCCN1C(=O)C=CC1=O,19%,99% (active),99% (active),29%,100% (active),99.3% (active),32%,99% (active),98.8% (active),16%,99% (active),99.5% (active),20%,97% (active),99.5% (active),38%,99% (active),99.2% (active)
Cc1ccc(C)c(N2C/C(=N\NC(=O)CC#N)C(c3nc4ccccc4s3)C(=O)C2=O)c1 (stereo not given),0%,1%,7.9%,0%,2%,-0.3%,-3%,-3%,-5.2%,-3%,-1%,12.6%,33%,19%,-0.3%,1%,1%,20.9%
O=C1CCCC/C1=C/c1ccc(Cl)cc1,-151%,35%,87.3% (active),-49%,-13%,81.2% (active),-64%,35%,82% (active),-57%,-37%,33%,-64%,27%,73.7% (active),-229%,36%,90.8% (active)
O=C(NC[N+]12CCO[B-]1(c1ccc(Br)cc1)OCC2)c1ccccc1O (stereo not given),10%,48%,65.2%,11%,43%,56.2%,23%,51%,60.2%,-4%,38%,21.3%,26%,63%,61.5%,24%,72% (active),87.9% (active)
O=Nc1c(-c2c[nH]c3ccccc23)[nH]c2ccccc12,8%,60%,51.1%,7%,44%,24.2%,13%,56%,16%,-8%,33%,16.9%,13%,84% (active),69%,12%,53%,26.1%
O=C(Nc1ccc([N+](=O)[O-])cc1[N+](=O)[O-])C(=O)C(C(=O)c1ccc(Cl)c(Cl)c1)C1OC(=O)c2ccccc21 (stereo not given),27%,27%,67%,25%,25%,40.9%,22%,22%,61.8%,30%,30%,72.3% (active),31%,31%,53.5%,16%,16%,39.6%
CC(C)(C[NH-])C[NH-].[Cl][Pt+2]([Cl])([Cl])[Cl],78% (active),97% (active),82.3% (active),93% (active),99% (active),86.5% (active),95% (active),99% (active),86.5% (active),79% (active),99% (active),87.4% (active),95% (active),99% (active),82.5% (active),90% (active),97% (active),57.5%
O=c1oc2ccccc2c(O)c1/C=N/C(=S)NCc1ccccc1,-28%,-15%,83.8% (active),-11%,-18%,85.8% (active),-19%,-19%,87.3% (active),-19%,10%,76.2% (active),-19%,2%,78.3% (active),-36%,-12%,-42.5%
CCCNC(=O)c1ccccc1,-1%,-5%,4%,2%,-2%,13.2%,1%,-5%,2.85%,-6%,-2%,70.8% (active),-5%,-9%,22.7%,-2%,-5%,7.6%
O=c1oc2ccccc2c(O)c1C1=N/C(=N/N=C/c2ccc(Cl)cc2)SC1,-6%,97% (active),64.2%,-3%,98% (active),30.7%,-3%,97% (active),4.05%,0%,95% (active),50.2%,-1%,97% (active),98.5% (active),1%,97% (active),47.2%
CC(CO)(CO)Cc1ccccc1,1%,-6%,96.5% (active),-2%,6%,97.9% (active),0%,-5%,80.5% (active),-3%,-4%,92.3% (active),-1%,1%,94% (active),2%,-3%,93.2% (active)
CCCCC(Oc1cc(C(C)(C)C)c(O)c(C(C)(C)C)c1)C(=O)O (stereo not given),21%,68%,99.1% (active),12%,70% (active),99.4% (active),35%,97% (active),99.5% (active),49%,95% (active),99% (active),3%,97% (active),99.2% (active),27%,97% (active),98.9% (active)
Nc1ccc([N+](=O)[O-])cc1Nc1c2ccccc2nc2ccccc12,5%,15%,82.3% (active),2%,5%,17.7%,1%,27%,40%,-1%,34%,-6.85%,-4%,17%,-43.4%,2%,37%,31.4%
Nc1c2c(=O)[nH]c(=O)c2c(N)c2c(=O)c3ccccc3c(=O)c12,36%,53%,78.2% (active),21%,47%,35.8%,50%,72% (active),38%,-26%,41%,34.5%,21%,78% (active),29.4%,30%,59%,60.6%
CCCCCCNC(=S)N/N=C(\C)c1ccccn1,72% (active),99% (active),76.3% (active),86% (active),99% (active),85.7% (active),63%,99% (active),90% (active),90% (active),95% (active),90.3% (active),98% (active),99% (active),90.5% (active),97% (active),93% (active),91.2% (active)
CN(C)CCN(C)N=Nc1c(-c2cccs2)n[nH]c1C(F)(F)F,98% (active),99% (active),99.1% (active),99% (active),100% (active),99.7% (active),99% (active),100% (active),99.6% (active),99% (active),98% (active),99.3% (active),99% (active),99% (active),99.5% (active),99% (active),100% (active),99.5% (active)
N#CC(c1ccc(Cl)cc1)c1ccc([N+](=O)[O-])cc1 (stereo not given),-12%,52%,40.9%,-16%,37%,20.5%,2%,84% (active),60.9%,-4%,53%,3.95%,2%,86% (active),64.3%,-5%,88% (active),45.5%
